# Sampled rows, rich in hits. Any-hit rate of the full collection: about 14%.
# Pf growth 48h = inhibits P. falciparum growth in the first generation, 48 h | P. falciparum luciferase growth in erythrocytes, 48 h | Potency, µM (titrated, usually from 28.7 µM), without a hit: at the top dose activity change, negative = inhibition, actives largely listed as inhibitors | hit rate 5.9% among 310,000 | AID 504832; further: potency means the concentration at half of the fitted maximal effect
#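 Read-out is firefly luciferase luminescence from an integrated reporter in P. falciparum, so falling signal marks reduced parasite growth. Infected erythrocytes were at 2% hematocrit and 0.1% parasitemia (final) in Albumax-supplemented RPMI 1640.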
# Marburg entry inh = inhibitors of Marburg virus binding or cell entry; Marburg virus pseudotyped entry inhibition, cell reporter; Potency, µM (series often up to 37.8 µM), without a hit: at the top dose activity change, negative = inhibition, hits mostly inhibitors; hit rate 1.8% among 300,000; calls by dose curve; tested in HEK293 cells; further: potency means the concentration at half of the fitted maximal effect
# HCMV inh = blocks human cytomegalovirus replication. HFF cells, HCMV-luciferase reporter, 72 h; hits give low values. activity change, negative = inhibition, % at 57.5 µM. hit rate 4.5% among 410,000. AID 1259415; in the data active means activity change below about -60%; inconclusive means no clear call, values can overlap the other calls; inactive means above about -39%
#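 After 16 h attachment at 37C, HFF cells received test compound and HCMV-luciferase (1 PFU/cell); reporter luminescence read 72 h later, data normalized against buffer-only and known inhibitor Salinomycin.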
# Pf growth 96h = P. falciparum growth inhibition at 96 hour, primary screen for plastid delayed-death inhibitors; P. falciparum luciferase reporter growth, 96 h; Potency, µM (series often up to 28.7 µM), inactives show top-dose activity change, negative = inhibition, actives largely listed as inhibitors; hit rate 6.9% among 320,000; further: potency means the concentration at half of the fitted maximal effect
#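 P. falciparum expressing integrated firefly luciferase grown in erythrocytes (2% hematocrit, 0.05% parasitemia final) with compounds for 96 hours at 37 C, 5% CO2. Growth inhibition read as loss of luminescence after adding luciferase detection reagent.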
# LASV entry inh = inhibitors of Lassa virus binding or cell entry; Lassa virus pseudotype entry inhibition, cell reporter; hit rate 1.2% among 300,000; Potency, µM (top dose mostly 37.9 µM), inactives show at the highest dose activity change, negative = inhibition, actives largely listed as inhibitors; calls by dose curve; tested in HEK293 cells; further: potency means the concentration at half of the fitted maximal effect; nearly all actives have a fitted effect of over 50% in size
# HCV inhibitor = blocks hepatitis C virus | Huh7.5.1 HCVcc-Cre infection, luciferase reporter, 44 h | Potency, µM (top dose mostly 41.8 µM), inactives show top-dose activity change, negative = inhibition, actives largely listed as inhibitors | hit rate 3.4% among 340,000; further: potency means the concentration at half of the fitted maximal effect
#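 A cell-based infection assay in which seeded cells (1,000 per well) receive test compound after 4 h, are inoculated with HCVcc-Cre at approximately 0.5 moi, and are incubated 44 h before luminescence detection.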
# Active calls of the source: *; u = inconclusive; x = no result shown; [ ] = dose if it differs, or a comment. Unless noted, the call rests on the fitted dose curve; in most records, active means well fitted inhibition curve with a large enough effect; inconclusive means small, poorly fitted or top-dose-only effect, or another doubt; inactive means no such curve, though single readings can be large or run the other way. On the % scale 0 is the no-effect control and ±100 the full control effect.
SMILES,Pf growth 48h,Marburg entry inh,HCMV inh,Pf growth 96h,LASV entry inh,HCV inhibitor
O=C(c1cnn2c(C(F)(F)F)cc(-c3cccs3)nc12)N1CCCC1,-0.7%,x,u,-21.8%,x,-8.4%
CCCN(Cc1nnc(-c2ccccc2Cl)o1)C(=O)c1ccc(C)c(S(=O)(=O)N2CCOCC2)c1,u,-8.3%,-0.2,u,-25.5%,-8.0%
O=C(NCc1ccc(F)cc1)OC1CC2CC1[C@H]1CCCCN1C2=O (stereo partly drawn),x,x,35.9,x,x,x
COc1ccc(Cn2nnnc2CN2CCC(c3nc4ccccc4s3)CC2)cc1,11.7µM*,u,-69.8*,181.7%,u,25.1µM*
Cc1cc2nc(C3CCN(Cc4nnnn4Cc4ccccc4)CC3)[nH]c2cc1C,u,u,19.3,5.22µM*,-16.7%,u
CC(C)CCNC(=O)C1CCN(S(=O)(=O)c2ccc3c(c2)CC(C)N3C(=O)C2CCC2)CC1 (stereo not drawn),14.7µM*,-0.6%[46.1 µM],-10.2,u,-22.4%[46.1 µM],-6.8%
COc1cccc(-n2cc(-c3ccc(F)cc3)[nH]c2=S)c1,-23.5%,x,-10.6,-57.6%,x,u
CCOC(=O)c1ccc(NC(=O)CSc2ccc3ccccc3n2)cc1,x,x,19.8,x,u,x
S=C1NC2(CCCCC2)Cc2ccccc21,u,-14.1%,-20.6,11.7µM*,u,1.6%
CCOC(=O)C1CCN(S(=O)(=O)c2ccc3c(c2)CC(C)N3C(=O)C2CC2)CC1 (stereo not drawn),u,u,13.4,u,-27.3%[46.1 µM],-27.5%
O=C(CCc1ccccc1)N1CCc2c([nH]c3ccccc23)C1c1ccc(Cl)cc1 (stereo not drawn),x,x,-68.2*,x,u,x
O=C(NCCN1CCC(n2c(=O)[nH]c3ccccc32)CC1)c1ccc(OC(F)(F)F)cc1,x,x,-15.5,x,x,x
Cc1csc(-c2nc3ccccc3n2C(C(=O)NC(C)(C)C)c2ccccc2)c1 (stereo not drawn),x,x,18.1,x,x,x
CCN(CC)C(=O)CC(c1cc(OC)c(OC)c(OC)c1)c1c(OC)cc(OC)c2c(-c3ccccc3)cc(=O)oc12 (stereo not drawn),4.65µM*,x,u,4.15µM*,x,u
COc1ccccc1N1CCN(C(=O)c2cn(Cc3ccccc3)nc2-c2cccnc2)CC1,u,x,-0.5,9.28µM*,x,u
Cc1ccc2c(c1)c(=O)c(C(=O)c1ccncc1)cn2CC(=O)Nc1ccc(C(C)C)cc1,x,x,3.2,x,5.0%[46.1 µM],x
COc1ccc2cc(CNCCOCCOCCNCc3ccc4cc(OC)ccc4c3)ccc2c1,x,u,-97.6*,x,u,3.98µM*
CC1CCC/C(=C(\C#N)c2nc(-c3cc4ccccc4oc3=O)cs2)C1 (stereo not drawn),296.5%,u,u,6.57µM*,14.2%,u
O=C(Cc1ccccc1)NCc1ccc2c(c1)OCO2,x,18.7%,66.3,10.4µM*,11.7%,14.7%
Cc1c(Cl)cccc1NS(=O)(=O)c1ccc(-c2ccc(=O)[nH]n2)o1,3.5%,u,-21.0,15.4%,-26.7%[46.1 µM],15.6%
CN1CCN(S(=O)(=O)c2ccc(NC(=O)c3cccc(F)c3)cc2)CC1,5.5%,-4.8%,12.0,-0.6%,u,1.9%
CCOc1nc2ccccc2cc1C=O,5.4%,2.6%[46.1 µM],-72.9*,134.1%,-5.3%,1.6%
C/C(=N\NC(=S)NC1CCCCC1)c1c(F)cccc1F,-15.5%,u,-79.5*,10.4µM*,u,u
O=C(Nc1ccncc1)c1ccc(NS(=O)(=O)c2cccc(F)c2)cc1,u,u,-29.8,u,u,17.7%
Cc1ccc(-c2csc3ncnc(-n4nnc5ccccc54)c23)cc1C,u,u,-32.4,u,2.7%,u
COc1ccc(CCNC(=O)C(C)SCc2ccccc2)cc1 (stereo not drawn),-19.6%,-22.3%[46.1 µM],-25.9,44.7%,u,5.0%
CCOc1ccc(S(=O)(=O)N2CCCCC2)cc1NC(=O)Cc1cc(OC)c(OC)c(OC)c1,x,x,-88.1*,x,x,x
Cc1ccc(-c2[nH]c3ccccc3c2SCCNC(=O)c2ccc(S(=O)(=O)N(C)C)cc2)cc1,x,u,-32.2,x,u,x
CC(C)(C)c1ccc(OCCCNCc2ccccc2)cc1,-18.9%,u,27.5,95.3%,u,11.2µM*

# Screens as filed in PubChem.
